# Assay results as given in the supplement of paper PMC10849652.
# About 8,800 targets were measured; listed, in parts, are those with a hit and a random draw of the rest. About 0.5% of all pairs of compound and target were hits.
# Assays:
# Test in all cases: log2 fold change, soluble protein after heating vs DMSO (PISA); higher = thermal stabilisation; K562 lysate, 10 uM; active = over 0.2 and 3.5 SD of the protein, either way, in both replicates (recomputed)
# ibrutinib = compound: C=CC(=O)N1CCC[C@@H](n2nc(-c3ccc(Oc4ccccc4)cc3)c3c(N)ncnc32)C1 [ibrutinib]
# Procedure, shortened: (§1)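 A 30 min treatment with 10 μM compound was applied to crude K562 extract at 1 mg/mL protein in PBS pH 7.4 with 1 mM MgCl2. Heating for 3 min spanned 48°C-58°C, after which aliquots were pooled, adjusted to 0.5% NP-40 at 4°C and spun at 21,000xg for 90 min. TMTpro 16plex LC-MS/MS of the supernatant, with channel sums equalised, gave values recorded as log-two fold change in thermal stability against solvent controls, from duplicates.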
# [1] = compound: CC(=O)c1cnc2ccc(-c3cc(Cl)c(O)c(Cl)c3)nc2c1N[C@H]1CC[C@H](CN(C)C)CC1
# Procedure, shortened: as §1
# ralimetinib = compound: CC(C)(C)Cn1c(N)nc2ccc(-c3[nH]c(C(C)(C)C)nc3-c3ccc(F)cc3)nc21 [ralimetinib]
# Procedure, shortened: as §1
# [2] = compound: CC(C)(O)CC(=O)NCCn1ccc2ncnc(Nc3ccc(Oc4cccc(C(F)(F)F)c4)c(Cl)c3)c21
# Procedure, shortened: as §1
# [3] = compound: CC(C)C1=C2N=C(C=C(N2N=C1)NCC3=CC=CC=C3)NCCCCCCN
# Procedure, shortened: as §1
# [4] = compound: CC1=C(C(CC(=O)N1)C2=CC=C(C=C2)C(F)(F)F)C(=O)NC3=C(C=C4C(=C3)C=NN4)F
# Procedure, shortened: as §1
# [5] = compound: CC1=C(C2=C(C=C1)C(=O)C3=CC=CC=C3N2CCCN)C
# Procedure, shortened: as §1
# [6] = compound: CC1=C(C=C(C=C1)NC(=O)C2=CC(=CC=C2)C(C)(C)C#N)NC3=CC4=C(C=C3)N=CN(C4=O)C
# Procedure, shortened: as §1
# [7] = compound: CC1=C(C=C(C=C1)NC(=O)C2=CC(=CC=C2)N(C)C)NC(=O)C3=CC=C(C=C3)O
# Procedure, shortened: as §1
# [8] = compound: CC1=CC=C(C=C1)SC2=C3C=C(SC3=CN=C2)C(=O)N
# Procedure, shortened: as §1
# vemurafenib = compound: CCCS(=O)(=O)Nc1ccc(F)c(C(=O)c2c[nH]c3ncc(-c4ccc(Cl)cc4)cc23)c1F [vemurafenib]
# Procedure, shortened: as §1
# [9] = compound: CCCS(=O)(=O)Nc1ccc(F)c(C(=O)c2c[nH]c3ncc(Cl)cc23)c1F
# Procedure, shortened: as §1
# barasertib = compound: CCN(CCCOc1ccc2c(Nc3cc(CC(=O)Nc4cccc(F)c4)[nH]n3)ncnc2c1)CCOP(=O)(O)O [barasertib]
# Procedure, shortened: as §1
# [10] = compound: CC[C@@H]1C(=O)N(C)c2cnc(Nc3ccc(C(=O)NC4CCN(C)CC4)cc3OC)nc2N1C1CCCC1
# Procedure, shortened: as §1
# volasertib = compound: CC[C@@H]1C(=O)N(C)c2cnc(Nc3ccc(C(=O)N[C@H]4CC[C@H](N5CCN(CC6CC6)CC5)CC4)cc3OC)nc2N1C(C)C [volasertib]
# Procedure, shortened: as §1
# [11] = compound: CCn1c(C(=O)N(C2CC2)C2CC2)cc2c3c(ncn3C)c(Nc3cc(C)n(C)n3)nc21
# Procedure, shortened: as §1
# [12] = compound: CCn1cc(-c2ccnc3[nH]c(-c4cccc(CN(C)C)c4)cc23)c(-c2ccc(NC(=O)N(C)C)cc2)n1
# Procedure, shortened: as §1
# [13] = compound: CN1CCC(CNc2ccc3ncc(-c4cccc(OC(F)(F)F)c4)n3n2)CC1
# Procedure, shortened: as §1
# saracatinib = compound: CN1CCN(CCOc2cc(OC3CCOCC3)c3c(Nc4c(Cl)ccc5c4OCO5)ncnc3c2)CC1 [saracatinib]
# Procedure, shortened: as §1
# sotrastaurin = compound: CN1CCN(c2nc(C3=C(c4c[nH]c5ccccc45)C(=O)NC3=O)c3ccccc3n2)CC1 [sotrastaurin]
# Procedure, shortened: as §1
# Chain of UniProt Q9UGJ1 (Q9UGJ1 whole entry, looked up): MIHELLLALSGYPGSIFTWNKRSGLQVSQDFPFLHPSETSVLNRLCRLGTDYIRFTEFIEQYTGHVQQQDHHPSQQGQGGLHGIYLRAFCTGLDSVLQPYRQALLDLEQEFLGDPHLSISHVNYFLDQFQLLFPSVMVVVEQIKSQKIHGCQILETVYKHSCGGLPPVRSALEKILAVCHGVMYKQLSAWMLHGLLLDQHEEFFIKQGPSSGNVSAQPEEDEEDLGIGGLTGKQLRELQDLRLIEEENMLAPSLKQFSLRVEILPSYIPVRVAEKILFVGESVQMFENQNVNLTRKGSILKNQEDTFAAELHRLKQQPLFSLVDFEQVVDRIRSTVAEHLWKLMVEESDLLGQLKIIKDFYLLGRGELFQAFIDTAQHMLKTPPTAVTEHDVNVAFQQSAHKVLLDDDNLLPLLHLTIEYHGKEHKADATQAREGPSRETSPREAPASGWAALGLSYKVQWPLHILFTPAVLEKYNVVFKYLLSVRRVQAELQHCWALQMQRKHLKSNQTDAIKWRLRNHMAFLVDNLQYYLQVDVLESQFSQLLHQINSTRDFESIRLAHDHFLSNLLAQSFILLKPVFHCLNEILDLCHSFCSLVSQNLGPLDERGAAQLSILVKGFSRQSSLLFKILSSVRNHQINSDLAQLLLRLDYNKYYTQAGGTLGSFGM
# Chain of UniProt Q14157 (Q14157 whole entry, looked up): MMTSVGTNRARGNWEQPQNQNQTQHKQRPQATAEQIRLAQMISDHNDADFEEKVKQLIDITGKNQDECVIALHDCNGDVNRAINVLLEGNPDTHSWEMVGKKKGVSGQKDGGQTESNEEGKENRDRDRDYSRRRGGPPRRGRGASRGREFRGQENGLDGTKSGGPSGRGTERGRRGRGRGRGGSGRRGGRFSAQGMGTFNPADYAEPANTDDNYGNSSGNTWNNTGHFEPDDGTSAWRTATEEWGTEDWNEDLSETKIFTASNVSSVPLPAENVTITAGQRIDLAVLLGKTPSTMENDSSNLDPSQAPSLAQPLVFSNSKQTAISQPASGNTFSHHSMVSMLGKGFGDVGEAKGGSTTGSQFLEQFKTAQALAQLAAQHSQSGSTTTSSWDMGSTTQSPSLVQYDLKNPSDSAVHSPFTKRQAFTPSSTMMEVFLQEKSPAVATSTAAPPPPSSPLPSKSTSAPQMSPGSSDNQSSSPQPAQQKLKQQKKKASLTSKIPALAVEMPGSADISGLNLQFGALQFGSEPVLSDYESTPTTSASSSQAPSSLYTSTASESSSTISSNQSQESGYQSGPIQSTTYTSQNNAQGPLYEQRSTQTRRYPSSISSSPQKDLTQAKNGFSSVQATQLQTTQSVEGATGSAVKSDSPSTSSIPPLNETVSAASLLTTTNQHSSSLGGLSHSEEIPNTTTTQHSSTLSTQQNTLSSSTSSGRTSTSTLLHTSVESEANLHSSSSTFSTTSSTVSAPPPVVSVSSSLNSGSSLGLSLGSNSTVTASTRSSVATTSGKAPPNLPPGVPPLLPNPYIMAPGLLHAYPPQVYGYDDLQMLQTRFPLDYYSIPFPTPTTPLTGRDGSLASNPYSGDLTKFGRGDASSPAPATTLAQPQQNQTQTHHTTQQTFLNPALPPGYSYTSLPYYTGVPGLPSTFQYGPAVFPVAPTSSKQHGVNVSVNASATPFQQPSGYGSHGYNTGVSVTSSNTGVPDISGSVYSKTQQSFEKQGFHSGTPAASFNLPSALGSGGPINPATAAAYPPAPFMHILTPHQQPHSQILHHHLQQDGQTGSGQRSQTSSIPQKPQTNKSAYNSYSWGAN
# Chain of UniProt Q96K49 (Q96K49 whole entry, looked up): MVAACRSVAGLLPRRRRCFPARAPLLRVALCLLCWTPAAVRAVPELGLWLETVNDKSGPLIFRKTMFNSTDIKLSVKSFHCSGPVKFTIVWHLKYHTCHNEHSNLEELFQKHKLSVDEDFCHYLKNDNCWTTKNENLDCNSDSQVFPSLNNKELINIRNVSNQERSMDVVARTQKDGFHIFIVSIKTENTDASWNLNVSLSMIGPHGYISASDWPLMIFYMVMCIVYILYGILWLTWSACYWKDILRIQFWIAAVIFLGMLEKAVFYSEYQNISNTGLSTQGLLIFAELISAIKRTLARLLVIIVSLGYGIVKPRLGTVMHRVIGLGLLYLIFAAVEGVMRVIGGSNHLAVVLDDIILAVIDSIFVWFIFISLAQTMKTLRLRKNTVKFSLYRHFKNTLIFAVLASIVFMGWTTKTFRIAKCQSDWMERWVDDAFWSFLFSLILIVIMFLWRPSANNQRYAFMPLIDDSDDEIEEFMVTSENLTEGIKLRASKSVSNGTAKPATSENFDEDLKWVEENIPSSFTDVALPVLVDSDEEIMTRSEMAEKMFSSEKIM
# Chain of UniProt Q5T6F2 (Q5T6F2 whole entry, looked up): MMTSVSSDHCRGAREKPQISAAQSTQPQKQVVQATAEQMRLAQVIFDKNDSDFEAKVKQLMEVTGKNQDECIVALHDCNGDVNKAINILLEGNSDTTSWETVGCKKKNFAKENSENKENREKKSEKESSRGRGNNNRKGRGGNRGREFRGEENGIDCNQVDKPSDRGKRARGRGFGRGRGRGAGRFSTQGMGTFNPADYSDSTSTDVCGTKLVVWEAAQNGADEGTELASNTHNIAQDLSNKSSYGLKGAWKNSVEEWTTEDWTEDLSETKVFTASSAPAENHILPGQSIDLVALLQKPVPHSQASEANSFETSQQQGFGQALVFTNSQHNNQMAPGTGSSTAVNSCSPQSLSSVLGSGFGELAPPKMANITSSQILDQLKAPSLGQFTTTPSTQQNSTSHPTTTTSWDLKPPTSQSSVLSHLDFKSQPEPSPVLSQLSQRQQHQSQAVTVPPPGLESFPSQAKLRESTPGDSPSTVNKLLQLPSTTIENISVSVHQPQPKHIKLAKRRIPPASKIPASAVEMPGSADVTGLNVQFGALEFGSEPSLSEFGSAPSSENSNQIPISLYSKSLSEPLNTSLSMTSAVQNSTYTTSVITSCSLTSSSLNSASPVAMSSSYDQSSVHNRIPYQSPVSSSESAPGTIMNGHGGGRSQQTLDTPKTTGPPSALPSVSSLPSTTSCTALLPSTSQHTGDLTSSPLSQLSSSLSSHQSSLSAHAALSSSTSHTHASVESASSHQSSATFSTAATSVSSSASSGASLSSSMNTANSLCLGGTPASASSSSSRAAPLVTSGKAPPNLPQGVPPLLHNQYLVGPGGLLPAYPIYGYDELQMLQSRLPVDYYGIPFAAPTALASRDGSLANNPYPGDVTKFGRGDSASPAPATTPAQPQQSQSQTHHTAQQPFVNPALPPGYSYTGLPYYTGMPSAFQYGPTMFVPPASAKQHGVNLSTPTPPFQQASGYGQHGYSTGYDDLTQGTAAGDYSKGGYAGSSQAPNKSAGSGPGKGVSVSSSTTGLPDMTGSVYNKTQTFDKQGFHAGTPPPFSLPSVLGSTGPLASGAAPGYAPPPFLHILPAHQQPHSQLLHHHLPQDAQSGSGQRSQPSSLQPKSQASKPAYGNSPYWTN
# Chain of UniProt Q96BS2 (Q96BS2 whole entry, looked up): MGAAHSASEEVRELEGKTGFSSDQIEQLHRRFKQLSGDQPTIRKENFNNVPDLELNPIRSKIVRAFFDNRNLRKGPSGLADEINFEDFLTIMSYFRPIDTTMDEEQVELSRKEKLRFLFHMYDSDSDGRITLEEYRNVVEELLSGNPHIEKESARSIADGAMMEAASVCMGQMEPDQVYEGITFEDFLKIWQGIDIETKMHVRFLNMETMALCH
# Chain of UniProt Q9UKI8 (Q9UKI8 whole entry, looked up): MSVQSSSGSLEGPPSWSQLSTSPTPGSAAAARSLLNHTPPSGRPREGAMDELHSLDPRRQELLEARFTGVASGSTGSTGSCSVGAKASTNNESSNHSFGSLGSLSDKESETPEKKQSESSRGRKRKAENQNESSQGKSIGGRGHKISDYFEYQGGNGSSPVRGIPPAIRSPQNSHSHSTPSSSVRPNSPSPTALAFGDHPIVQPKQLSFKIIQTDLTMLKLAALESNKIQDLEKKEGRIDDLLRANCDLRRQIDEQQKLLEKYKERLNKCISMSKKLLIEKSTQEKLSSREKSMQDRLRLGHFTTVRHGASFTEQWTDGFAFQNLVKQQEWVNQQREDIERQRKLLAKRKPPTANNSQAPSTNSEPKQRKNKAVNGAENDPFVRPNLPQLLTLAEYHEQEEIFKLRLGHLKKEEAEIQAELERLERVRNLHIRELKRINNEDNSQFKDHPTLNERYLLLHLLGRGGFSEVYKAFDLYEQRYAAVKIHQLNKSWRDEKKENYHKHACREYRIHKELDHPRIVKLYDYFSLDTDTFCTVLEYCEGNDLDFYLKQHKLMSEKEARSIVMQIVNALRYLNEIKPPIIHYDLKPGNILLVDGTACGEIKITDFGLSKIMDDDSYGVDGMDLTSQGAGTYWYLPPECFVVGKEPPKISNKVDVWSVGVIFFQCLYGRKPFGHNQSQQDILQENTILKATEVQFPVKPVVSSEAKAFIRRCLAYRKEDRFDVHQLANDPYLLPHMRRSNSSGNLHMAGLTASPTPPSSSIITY
# Chain of UniProt Q9NYB0 (Q9NYB0 whole entry, looked up): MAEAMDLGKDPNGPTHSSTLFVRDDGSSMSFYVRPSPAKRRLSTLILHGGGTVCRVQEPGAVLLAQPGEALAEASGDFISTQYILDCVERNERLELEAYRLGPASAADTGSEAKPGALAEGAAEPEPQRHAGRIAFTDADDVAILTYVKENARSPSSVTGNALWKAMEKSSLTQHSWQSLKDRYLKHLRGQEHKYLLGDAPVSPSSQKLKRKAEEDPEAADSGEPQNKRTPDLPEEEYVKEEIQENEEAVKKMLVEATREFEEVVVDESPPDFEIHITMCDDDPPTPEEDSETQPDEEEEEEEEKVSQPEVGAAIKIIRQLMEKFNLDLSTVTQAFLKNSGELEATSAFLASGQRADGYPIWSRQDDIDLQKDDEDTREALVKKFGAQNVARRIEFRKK
Target,log2 fold change (ibrutinib),log2 fold change [1],log2 fold change (ralimetinib),log2 fold change [2],log2 fold change [3],log2 fold change [4],log2 fold change [5],log2 fold change [6],log2 fold change [7],log2 fold change [8],log2 fold change (vemurafenib),log2 fold change [9],log2 fold change (barasertib),log2 fold change [10],log2 fold change (volasertib),log2 fold change [11],log2 fold change [12],log2 fold change [13],log2 fold change (saracatinib),log2 fold change (sotrastaurin)
UBAP2L isoform 5 (UniProt Q14157),0.024 (inactive),0.028 (inactive),-0.026 (inactive),-0.055 (inactive),0.019 (inactive),0.009 (inactive),0.024 (inactive),-0.529 (active),-0.009 (inactive),0.003 (inactive),-0.002 (inactive),0.025 (inactive),0.013 (inactive),0.023 (inactive),-0.006 (inactive),0.013 (inactive),0.028 (inactive),-0.01 (inactive),0.03 (inactive),-0.002 (inactive)
UBAP2 (UniProt Q5T6F2),0.014 (inactive),0.009 (inactive),-0.044 (inactive),-0.067 (inactive),0.008 (inactive),0.03 (inactive),0.006 (inactive),-0.474 (active),-0.026 (inactive),-0.019 (inactive),0.009 (inactive),0.016 (inactive),-0.007 (inactive),0.071 (inactive),-0.002 (inactive),0.004 (inactive),-0.172 (inactive),0.106 (inactive),0.028 (inactive),0.02 (inactive)
TERF2IP (UniProt Q9NYB0),0.02 (inactive),-0.012 (inactive),0.025 (inactive),-0.049 (inactive),-0.047 (inactive),0.004 (inactive),-0.004 (inactive),-0.008 (inactive),-0.005 (inactive),0.003 (inactive),-0.009 (inactive),-0.003 (inactive),-0.006 (inactive),0.075 (inactive),0.022 (inactive),-0.015 (inactive),0.269 (active),-0.152 (inactive),-0.003 (inactive),0.008 (inactive)
TRIM23 (UniProt P36406),-0.031 (inactive),0.061 (inactive),-0.102 (inactive),-0.085 (inactive),-0.056 (inactive),0.026 (inactive),-0.065 (inactive),0.099 (inactive),-0.22 (inactive),-0.022 (inactive),0.077 (inactive),-0.038 (inactive),0.119 (inactive),0.115 (inactive),-0.03 (inactive),0.316 (inactive),-0.28 (inactive),0.073 (inactive),0.096 (inactive),0.01 (inactive)
TUBE1 (UniProt Q9UJT0),0.065 (inactive),-0.017 (inactive),0.05 (inactive),-0.034 (inactive),0.024 (inactive),-0.001 (inactive),0.027 (inactive),-0.02 (inactive),0.001 (inactive),-0.03 (inactive),0.036 (inactive),0.012 (inactive),0.03 (inactive),0.112 (inactive),-0.005 (inactive),0.028 (inactive),0.257 (inactive),-0.082 (inactive),0.089 (inactive),0.043 (inactive)
TUBB3 (UniProt Q13509),0.003 (inactive),0.009 (inactive),0.022 (inactive),-0.019 (inactive),0.025 (inactive),0.013 (inactive),0.005 (inactive),-0.007 (inactive),0.015 (inactive),0.019 (inactive),-0.004 (inactive),0.018 (inactive),-0.042 (inactive),-0.019 (inactive),-0.046 (inactive),0.027 (inactive),-0.002 (inactive),0.012 (inactive),0.015 (inactive),0.027 (inactive)
TESC (UniProt Q96BS2),0.065 (inactive),-0.029 (inactive),0.005 (inactive),0.056 (inactive),-0.055 (inactive),0.043 (inactive),0.015 (inactive),0 (inactive),-0.013 (inactive),-0.077 (inactive),0.045 (inactive),0.029 (inactive),0.291 (active),0.047 (inactive),0.036 (inactive),-0.004 (inactive),0.109 (inactive),-0.023 (inactive),0.063 (inactive),0.012 (inactive)
TLK1 isoform 2 (UniProt Q9UKI8),0.017 (inactive),0.094 (inactive),0.053 (inactive),0.01 (inactive),0.012 (inactive),-0.002 (inactive),0.038 (inactive),-0.013 (inactive),-0.037 (inactive),0 (inactive),0.001 (inactive),-0.003 (inactive),0.06 (inactive),-0.048 (inactive),-0.078 (inactive),0.01 (inactive),-0.092 (inactive),0.072 (inactive),0.014 (inactive),0.393 (active)
TDRD3 isoform 3 (UniProt Q9H7E2),-0.03 (inactive),0.009 (inactive),-0.094 (inactive),0.01 (inactive),-0.018 (inactive),-0.073 (inactive),-0.004 (inactive),0 (inactive),-0.102 (inactive),0.026 (inactive),0.012 (inactive),-0.01 (inactive),-0.043 (inactive),0.041 (inactive),-0.054 (inactive),0.137 (inactive),0.164 (inactive),-0.078 (inactive),-0.094 (inactive),0.014 (inactive)
TCF12 isoform 3 (UniProt Q99081),0.059 (inactive),-0.029 (inactive),-0.022 (inactive),-0.054 (inactive),0.002 (inactive),-0.008 (inactive),0.064 (inactive),-0.008 (inactive),0.011 (inactive),0.109 (inactive),0.008 (inactive),-0.068 (inactive),-0.037 (inactive),0.034 (inactive),-0.094 (inactive),0.017 (inactive),-0.04 (inactive),0.079 (inactive),0.043 (inactive),-0.054 (inactive)
TUBGCP2 isoform 4 (UniProt Q9BSJ2),-0.001 (inactive),0.042 (inactive),-0.007 (inactive),-0.016 (inactive),-0.006 (inactive),0.011 (inactive),-0.023 (inactive),0.035 (inactive),0.048 (inactive),-0.017 (inactive),0.02 (inactive),0.01 (inactive),0.027 (inactive),0.001 (inactive),-0.049 (inactive),0.021 (inactive),0.078 (inactive),-0.064 (inactive),-0.035 (inactive),0 (inactive)
TUT4 (UniProt Q5TAX3),0.024 (inactive),-0.013 (inactive),0.006 (inactive),-0.07 (inactive),0.023 (inactive),-0.003 (inactive),-0.045 (inactive),-0.165 (inactive),-0.007 (inactive),0.041 (inactive),0.091 (inactive),-0.007 (inactive),0.024 (inactive),-0.021 (inactive),-0.06 (inactive),0.031 (inactive),-0.085 (inactive),0.083 (inactive),-0.01 (inactive),0.035 (inactive)
TUBGCP4 (UniProt Q9UGJ1),0 (inactive),-0.051 (inactive),0.052 (inactive),-0.037 (inactive),0 (inactive),0.021 (inactive),-0.048 (inactive),-0.002 (inactive),0.05 (inactive),0.043 (inactive),0.088 (inactive),0.028 (inactive),0.116 (inactive),0.039 (inactive),-0.027 (inactive),0.026 (inactive),0.013 (inactive),-0.077 (inactive),0.025 (inactive),0.109 (inactive)
TMEM87B (UniProt Q96K49),-0.076 (inactive),-0.017 (inactive),-0.003 (inactive),-0.001 (inactive),-0.047 (inactive),-0.011 (inactive),-0.01 (inactive),-0.012 (inactive),0.028 (inactive),-0.012 (inactive),-0.004 (inactive),0.047 (inactive),0.091 (inactive),0.018 (inactive),0.005 (inactive),-0.006 (inactive),0.074 (inactive),-0.032 (inactive),-0.166 (inactive),0.026 (inactive)
TOE1 (UniProt Q96GM8),0.011 (inactive),-0.001 (inactive),0.007 (inactive),0.003 (inactive),0.008 (inactive),-0.061 (inactive),-0.023 (inactive),-0.02 (inactive),0.014 (inactive),0.011 (inactive),0.052 (inactive),0.018 (inactive),-0.053 (inactive),-0.051 (inactive),-0.031 (inactive),-0.042 (inactive),-0.022 (inactive),-0.005 (inactive),-0.029 (inactive),0.007 (inactive)
